# Reference: ChEMBL document CHEMBL4513216, “Probing the Open Global Health Chemical Diversity Library for Multistage-Active Starting Points for Next-Generation Antimalarials” (ACS Infect Dis, 2020)
# In all, about 69,000 compounds went through this assay and about 8,600 (12%) showed an effect of 50% or more. Only a selection was taken, and strong results are over-represented in it overall.
# System: Plasmodium berghei
# Assay: Screen against P. berghei liver stage (PbLuc), transformed with Luciferase, at 10uM
# Assay type: functional, HepG2
# Details: tested at 10 uM
row,SMILES,INHIBITION
1,CNC(=O)[C@@H]1CC[C@@H]2[C@@H](CCN2C(=O)N(C)C)O1,58.5%
2,COCC(=O)N1C[C@H]2CNC[C@@]2(C(=O)NCc2c(C)noc2C)C1,-31.9%
3,Cc1cnn(CC2CCCN2C(=O)c2ccc(F)c(F)c2)c1 (centres undefined),-63.3%
4,Cc1nc2c(c(N[C@@H](CO)C(N)=O)n1)Cc1ccccc1OC2,-13.4%
5,COCCn1nc(C(=O)N(C)Cc2cnn(C)c2)ccc1=O,36.3%
6,CC(C)(C)NC(=O)COc1ccc(CNCc2ccccn2)cc1,-6.39%
7,CC1(C)CN(C(=O)CC2CCS(=O)(=O)CC2)C[C@]1(C)O,34.4%
8,CNC(=O)c1cc2c(nc1N(C)C)CCN(c1ncc(C)cn1)CC2,57.5%
9,CO[C@H]1CN(C(C)C)C[C@@H]1NC(=O)Nc1cccc(SC)c1,12.6%
10,CN(CCOc1ccccc1F)C1CCOC1=O (centres undefined),33%
11,COc1cc(CNC(C)c2ccc(F)c(F)c2)cc2c1OCCO2 (centres undefined),66.7%
12,O=C1CC[C@H]2CN(C3CCOCC3)CC[C@H]2N1CCC1=CCCCC1,58.5%
13,COc1cccc(-n2nnc(C(=O)N3CCOC(C)C3)c2C)c1 (centres undefined),14.05%
14,CC1CN(C)CCN1C(=O)c1ccn(-c2ccc(F)cc2)n1 (centres undefined),56.6%
15,Cc1cc(CN2CCN(C(=O)NC(C)c3ccncc3)CC2)on1 (centres undefined),14.9%
16,CN(Cc1ccccc1)C(=O)CCNS(=O)(=O)c1cccnc1,-17.6%
17,Cc1cnc(N(C)Cc2cnc3ccccc3n2)nc1N(C)C,46.4%
18,COc1ccc(CN2CCc3nc(C4CCCCN4C)ncc3C2)cc1 (centres undefined),42.6%
19,Cc1nc(C)n(CC2CN(Cc3ccncc3)Cc3nccn3C2)n1 (centres undefined),-15.6%
20,Cc1cc(C(F)(F)F)nn1C(C)C(=O)NN1CCOCC1 (centres undefined),-4.12%
21,Cc1cnc2c(C(=O)N3CCCC(OCc4ccccn4)C3)cnn2c1 (centres undefined),37.9%
22,CN(C)C(=O)CN1CCC2(CCN(C(=O)N3CCCC3)CC2)C1=O,54.3%

row,SMILES,INHIBITION
1,COc1cccc(CN(C)CCCn2cnc3c(N)ncnc32)c1,9.84%
2,Cc1cnc(C(=O)N(C)[C@@H]2CCC[C@@H](Oc3ccccc3)[C@@H]2O)cn1,17.1%
3,CC(C)NC(=O)N1CCN(S(C)(=O)=O)CC2(CNC(=O)C2)C1 (centres undefined),-3.52%
4,Cc1nc(CN2CCc3ncnc(-c4ccsc4)c3CC2)cs1,60.2%
5,CN1C(=O)[C@@H]2CC[C@H]1CN(C(=O)c1sccc1S(N)(=O)=O)C2,25.9%
6,Cc1cnn(CCNCc2csc(-c3ccc(C)o3)n2)c1,15.3%
7,Cc1ccc2c(c1)c(CNC(=O)C1CC(=O)N(C3CCCC3)C1)nn2C (centres undefined),38.5%
8,COCCn1c2c(ccc1=O)CC(NC(=O)c1cscn1)CC2 (centres undefined),70.2%
9,Cc1noc(-c2ccc(N(C)Cc3ccncc3C)nc2)n1,-3.58%
10,CC(NC(=O)Nc1ccc(N2CCCC2)nc1)c1nncn1C (centres undefined),9.54%
11,Cn1cc2c(n1)C(COCC1CC1)CN(Cc1ccccn1)C2 (centres undefined),12.5%
12,Cc1cc(C)nc(C2CCN(C3CCOCC3)C2)n1 (centres undefined),-10.4%
13,CC(C)(C)c1n[nH]cc1CNC1CCC(OCC(F)(F)F)CC1 (centres undefined),-18.5%
14,O=C1N(CC2CC2)CCC12CCN(Cc1ccoc1)CC2,11.2%
15,Cc1c(F)cccc1S(=O)(=O)NCCN,4.3%
16,CC1=N[C@@]2(CC[C@@H]3CN(S(=O)(=O)CC(C)C)C[C@@H]32)C(=O)N1CC(C)C,40.4%
17,COC(=O)CN(C(=O)c1ccc(-n2ccnc2)cc1)C1CCCC1,0.566%
18,Cc1cc(=O)n2c3c(cc(S(=O)(=O)NC4CC4)cc13)CCC2,49.45%
19,CN(C)S(=O)(=O)NCc1nn(CCN2CCCC2)c(=O)c2ccccc12,5.03%
20,O=C([C@H]1C[C@H]2OCC[C@H]2N(Cc2ccco2)C1)N1CCCO1,34.6%
21,Cc1nc(NCCc2ccccc2)cc(C(=O)N2CCOCC2)n1,38.5%
22,Cc1ccccc1-n1nccc1NC(=O)CCOC(C)C,43.8%

row,SMILES,INHIBITION
1,O=S(=O)(c1cc2ccccc2o1)N1CCCC1,59.4%
2,CCN(C)c1ccc(CNS(=O)(=O)C2CCOCC2)cc1F,50.1%
3,Cn1c(CN2CCOCC2)nnc1C1CCCN(C(=O)CCC2CC2)C1 (centres undefined),8.51%
4,CNC(=O)NC(C)c1nc(-c2ccccc2)c[nH]1 (centres undefined),-51.8%
5,O=C(c1cc[nH]n1)N1CCN(C(c2ccccc2)C(F)(F)F)CC1 (centres undefined),17.1%
6,CN(Cc1ccco1)C(=O)C1=NN(C)C(=O)CC1,-14.3%
7,O=C(NC1CCN(CC2CC2)C1)N1CCC(OC2CCCCC2)CC1 (centres undefined),74%
8,O=C(c1cccs1)N1CCC(Cn2nc(-c3ccco3)ccc2=O)CC1,33.5%
9,CCN1CCCn2c(nc(CNC(=O)c3ccsc3)cc2=O)C1,58%
10,O=C(CC1CC1)NCc1cn2c(n1)CN(Cc1nccs1)CC2,33.4%
11,CNC(=O)CN1CCO[C@H]2CN(CC3CCOCC3)C[C@H]21,13.7%
12,CCc1cnc(CCNS(C)(=O)=O)s1,48.3%
13,CC(=O)c1ccc(S(=O)(=O)NCc2cccnc2N(C)C)cc1,66.7%
14,CSCC(=O)N1CCc2nc(C)nc(NCc3ccccc3)c2CC1,37.3%
15,O=C(c1ccc(=O)[nH]n1)N(CCO)Cc1cc(Br)ccc1F,23.1%
16,CSCc1ccc(N2CCC(C(O)CC(C)C)CC2)nc1 (centres undefined),67.4%
17,Cc1noc(C)c1CN1CC[C@H]2OCC[C@@]2(C(=O)N2CCCO2)C1,37.5%
18,O=C([C@@H]1C[C@@H]2CCN(C3CCOCC3)C[C@@H]2O1)N1CCCC1,-24.1%
19,CCN(Cc1ccccc1)C1CCN(c2cc(C)nn2C)C1=O (centres undefined),57.2%
20,CC(=O)N1N=C(c2ccccc2)OC1C(=O)NCCc1cccc(F)c1 (centres undefined),-18.2%
21,O=C(NCCCN1CCOCC1)C(OC1CCCC1)c1ccccc1 (centres undefined),-12.1%
22,COc1cc(CNCC(O)c2cccc(F)c2)cc2c1OCO2 (centres undefined),44.1%

row,SMILES,INHIBITION
1,O=S(=O)(c1cn[nH]c1)N1CCCC1c1cc[nH]n1 (centres undefined),-12.9%
2,Cc1cccc(C(=O)N2C[C@@H]3CC[C@H](Oc4cccc(F)c4)[C@@H]3C2)n1,25.6%
3,CN1CCc2[nH]cnc2C12CCN(Cc1ccc3nsnc3c1)CC2,33.4%
4,CN(CC(=O)Nc1nc2c(s1)CCCCCC2)C(=O)c1ccco1,74.4%
5,CCC1C(=O)NCCN1c1cc(C)ncn1 (centres undefined),26.8%
6,c1cnc(NC2COC3(CCN(Cc4cccs4)CC3)C2)nc1 (centres undefined),-23.8%
7,CCN1C[C@H]2CCN(C(=O)NC)CC[C@H]2S1(=O)=O,-0.813%
8,CCCS(=O)(=O)N1C[C@@H]2C[C@H](C(=O)N3CCN(C)CC3)[C@H](C1)O2,21.1%
9,COc1cc(NC(=O)NCC2CCCO2)cc(OC)c1OC (centres undefined),29.8%
10,COc1ncccc1CN1C[C@@H]2C[C@@H](C(=O)NCC3CC3)N(C)[C@@H]2C1,27.2%
11,CN(C)c1nc2c(c(=O)[nH]1)Cc1ccccc1OC2,54.4%
12,CC(C)CCC(=O)N1CC[C@@H]2[C@H](CC1)N(S(C)(=O)=O)CCS2(=O)=O,-31.9%
13,Cc1csc2ncnc(N3CCC(Cn4cc(C(C)(C)N)nn4)CC3)c12,84.2%
14,Nc1nnc(CCCNC(=O)c2ccc(C3CCCNC3)cc2)s1 (centres undefined),20.6%
15,O=C(O)[C@@H]1CN(C(=O)c2ccc(O)cc2)C[C@H]1c1cccc(F)c1,-19.5%
16,CCOC(=O)CCC(=O)NC(C)c1ccc(NC(=O)CC)cc1 (centres undefined),37.1%
17,Cc1nc(CC(=O)N2CCCC2Cn2cccn2)cs1 (centres undefined),19.4%
18,CN(C)S(=O)(=O)N1C[C@H]2CCC[C@@]2(COCC2CC2)C1,63%
19,Cc1nc(N2CCCC2)nc2c1CCN(C(=O)C1CCC1)CC2,-21.1%
20,CCc1ncc(CN2CCc3nc4sc(C)cc4c(=O)n3CC2)cn1,13%
21,CC(C1CCN(Cc2ccc(OC(F)F)cc2)CC1)N1CCOCC1 (centres undefined),33.7%
22,CN1C(=O)CC(c2ccccc2)C12CCN(CCO)CC2 (centres undefined),-63.9%

row,SMILES,INHIBITION
1,CC(O)CCN(C)C(=O)Nc1cc(F)cc(Br)c1 (centres undefined),42.6%
2,CO[C@H]1CCN(C(=O)c2cc(C)on2)[C@H]1Cc1ccncc1,-15.9%
3,CS(=O)(=O)N1C[C@H]2CC[C@@H](C1)N(C(=O)Cn1nc3ccccc3n1)C2,21.7%
4,CCCS(=O)(=O)N1CCC2(CCCN(c3ncc(F)cn3)C2)C1 (centres undefined),41%
5,CNc1nc(C2CCCCN2C(=O)COC)nc2c1CN(C)CC2 (centres undefined),38.2%
6,Cc1ccccc1N1CCN(C(=O)c2cnc(N(C)C)nc2C)C(C)C1 (centres undefined),25.8%
7,CNc1ccnc(N2C[C@H]3CC[C@@H](C2)N(CCOC)C3=O)n1,-144%
8,Cc1ccc(N2CCC3(CCCN3Cc3ccn(C)n3)CC2)nn1,53.9%
9,Cc1ccncc1-n1cc(CCO)cn1,0.546%
10,Nc1nc(C(=O)NCC2CCC3(CCNCC3)CO2)cs1 (centres undefined),55.6%
11,CCn1nnc(NCc2cc(Cl)cc(Cl)c2OC)n1,-11.6%
12,CCc1nnc2n1CCN(c1nc(C)cc(N(C)C)n1)C2,71.5%
13,Fc1ccc2[nH]c3c(c2c1)CCN1C(c2ccncc2)N2CCC31CC2 (centres undefined),-62.4%
14,CNc1cc(C(=O)N2CCOC(C(=O)NC3CCCC3)C2)ccn1 (centres undefined),-23.4%
15,O=C(c1cccc(O)n1)N1CCC(O)(CN2CCC(F)(F)CC2)C1 (centres undefined),-21.6%
16,CC(C)c1noc(CCC(=O)NC(C)c2nnc3n2CCCCC3)n1 (centres undefined),11.8%
17,NC(=O)[C@H]1CCCN1C(=O)c1csc(-c2ccc(C(F)(F)F)cc2)n1,-2.25%
18,CC(C)N1C(=O)CN(CCCO)CC1(C)C,-23%
19,CCn1cncc1-c1nc2c([nH]1)CC(C)(C)CNC2=O,-23.2%
20,COc1ccc2c(c1)CN(Cc1ccco1)C(=O)CCN2,17.7%
21,CSc1c(CC(=O)O)n(C)c2ccccc12,-9.98%
